Only some compounds are listed: those with a hit (about 5.5% of all), similar ones and a draw of the others.
Giardia killer – Giardia lamblia killing; Giardia lamblia trophozoite viability; actives 0.15% (n = 340,000); activity change, % at 7.66 µM, hits read low; AID 540267; in the data active = activity change below about -80%; inconclusive = between about -30% and that limit;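 also: parasites exposed to compound for two days anaerobically before the ATP read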
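ATP-content bioluminescence gauges trophozoite survival. Cells (100/well) receive compound and incubate anaerobically for 48 hrs at 37 deg C; detection reagent follows for 15-30 min at room temperature.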
ELG1 DNA repair – inhibitors of ELG1-dependent DNA repair in HEK293T cells; HEK293T ELG1-luciferase reporter, luminescence, 16 h; DNA damage induced by 5-fluorouridine; Potency, µM (highest dose often 46.1 µM), most hits filed as inhibitors; actives 2.3% (n = 330,000); also: nearly all actives have a fitted effect of over 55% in size
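Quantitative HTS, concentration-response format. 2,000 cells/well co-treated with 5-fluorouridine and compound, 16 hr in 5% CO2 at 37 °C; ONE-Glo luminescence read after 30 min.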
FBPA coupling cs – coupling enzyme interference in Giardia aldolase counter-screen; coupling enzyme system counterscreen, AmpLite Red fluorescence; activity change, negative = inhibition, % at 58.2 µM, hits read low; actives 0.67% (n = 290,000); AID 2472; in the data active = activity change below about -30%
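Coupling enzymes only (glyceraldehyde-3-phosphate) + compound, at 57.5 uM final, 10 min RT; add substrate/coupling/AmpLite Red mix, 20 min RT; fluorescence ex 525/em 598 nm. Actives flag coupling-system interference.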
Sfp PPTase inh – Sfp phosphopantetheinyl transferase inhibition; Q9F4F7; Biochemical Sfp PPTase activity, qHTS; Potency, µM, usual class: inhibitors; actives 3.5% (n = 310,000); AID 1490;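 also: the enzyme is Sfp with the accession as filed and its product quenches rhodamine fluorescence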
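Compounds were incubated with enzyme (final 15 nM) for 15 min at room temperature before substrate addition started the reaction. Fluorescence at 525 nm excitation, 598 nm emission was recorded immediately and after 30 minutes.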
Numbers stand for hits; ! = a repeat was not active. Unless noted, calls follow the shape of the dose curve; as a rule, active = well fitted curve in the direction sought with a large enough effect; inconclusive = small, poorly fitted or top-dose-only effect, or another doubt; inactive = no such curve, though single readings can be large; an effect the other way counts as inactive or inconclusive.

How did O=C(O)c1cc(S(=O)(=O)Nc2ccc3oc(=O)sc3c2)ccc1O do in these assays?
Giardia killer: inactive; ELG1 DNA repair: inactive; FBPA coupling cs: inactive; Sfp PPTase inh: 40µM

What do the screens show for `CN1C(=O)c2cccc(NCCCCCCN3C(=O)c4ccccc4C3=O)c2C1=O`?
Giardia killer: inactive; ELG1 DNA repair: 15µM; FBPA coupling cs: inactive; Sfp PPTase inh: inactive

How did O=C1N[C@@H]2[C@H](CCCCC(=O)Oc3ccc([N+](=O)[O-])cc3)SC[C@H]2N1 do in these assays?
FBPA coupling cs: inactive; Sfp PPTase inh: inactive

Results for Cc1ccc(CN2CCC(n3nccc3NC(=O)c3ccccc3C)CC2)o1 ?
Giardia killer: inactive; ELG1 DNA repair: inactive; FBPA coupling cs: inactive; Sfp PPTase inh: inactive

Results for NS(=O)(=O)c1ccc(Nc2nc(-c3cccc([N+](=O)[O-])c3)cs2)cc1 ?
Giardia killer: inactive; ELG1 DNA repair: inactive; FBPA coupling cs: inactive; Sfp PPTase inh: 32µM

How did C=CC[C@@H]1C=C[C@H](O/N=C\[C@@H](C)[C@H](OCc2ccccc2)C(C)C)[C@H](CO)O1 do in these assays?
FBPA coupling cs: inactive; Sfp PPTase inh: inactive

Results for Cc1ncc([N+](=O)[O-])n1CC(=O)Nc1ccccc1 ?
Giardia killer: inactive; ELG1 DNA repair: inconclusive; FBPA coupling cs: inactive; Sfp PPTase inh: inactive

How did Cc1[nH][nH]c(=O)c1C(c1ccc(-c2cccc(C(=O)O)c2)o1)c1c(C)[nH][nH]c1=O do in these assays?
Giardia killer: inactive; ELG1 DNA repair: inactive; FBPA coupling cs: -31; Sfp PPTase inh: 16µM

Results for COc1cccc(CC(=O)Nn2c(C)nc3ccccc3c2=O)c1 ?
Giardia killer: inactive; ELG1 DNA repair: inconclusive; FBPA coupling cs: inactive; Sfp PPTase inh: inactive

What do the screens show for `O=C(NN1C(=O)C2C3C=CC(O3)C2C1=O)c1cccc(O)c1` (stereo not given)?
Giardia killer: inactive; ELG1 DNA repair: inactive; FBPA coupling cs: inactive; Sfp PPTase inh: 45µM

What do the screens show for `Cc1ccc(/C=N/NC(=O)NC23CC4CC(CC(C4)C2)C3)o1`?
Giardia killer: inactive; ELG1 DNA repair: inconclusive; FBPA coupling cs: inactive; Sfp PPTase inh: 89.1µM

Results for CCOc1ccc(OCCCCn2cnc3ccccc3c2=O)cc1 ?
Giardia killer: inactive; ELG1 DNA repair: 16µM; FBPA coupling cs: inactive; Sfp PPTase inh: inactive

How did Cn1c(=O)c2c(nc(CN3CCN(Cc4ccccc4)CC3)n2Cc2cccc(Cl)c2)n(C)c1=O do in these assays?
Giardia killer: inactive; ELG1 DNA repair: 12µM; FBPA coupling cs: inactive; Sfp PPTase inh: inactive

How did CCCN1C(C)C(C(=O)OCC)=CN(Cc2cccc(I)c2)S1(=O)=O (stereo not given) do in these assays?
Giardia killer: inactive; ELG1 DNA repair: inactive

How did c1cncc(-c2nc(NCc3cccs3)c3ccccc3n2)c1 do in these assays?
Giardia killer: inactive; ELG1 DNA repair: inconclusive; FBPA coupling cs: inactive; Sfp PPTase inh: 79µM!

What do the screens show for `CCOc1ccc(CCNC(=O)CN2C(=O)c3cccnc3Oc3ccc(Cl)cc32)cc1`?
Giardia killer: inactive; ELG1 DNA repair: inconclusive; FBPA coupling cs: inactive; Sfp PPTase inh: inactive

How did O=C(Nc1ccccc1N1CCCCC1)c1ccc(-c2cc(Cl)ccc2Cl)o1 do in these assays?
Giardia killer: inactive

What do the screens show for `CS(=O)(=O)N(CC(=O)N1CCN(Cc2ccccc2)CC1)c1ccccc1Br`?
Giardia killer: inactive; ELG1 DNA repair: inactive; FBPA coupling cs: inactive; Sfp PPTase inh: inactive

How did CN(CCOc1ccccc1)CC(=O)Nc1ccc(Cl)cc1[N+](=O)[O-] do in these assays?
Giardia killer: inactive; ELG1 DNA repair: inactive; FBPA coupling cs: inactive; Sfp PPTase inh: 50µM

How did CC(C)CN1CCC2(CC1)CCN(C(=O)c1ccco1)CC2 do in these assays?
FBPA coupling cs: inactive; Sfp PPTase inh: inactive

How did COc1ccc(CN(Cc2ccccc2)C(=O)c2ccno2)cc1COc1ccc(NC(C)=O)cc1 do in these assays?
Giardia killer: inactive

How did COc1ccccc1CCNC(=O)c1cccc(NC(=O)CC2SC(N3CCCCC3)=NC2=O)c1 (stereo not given) do in these assays?
Giardia killer: inactive

What do the screens show for `CC(=O)c1sc(NC(=O)c2cc(-c3ccccc3)nn2-c2ccccc2)nc1C`?
Giardia killer: inactive; ELG1 DNA repair: 14.6µM; FBPA coupling cs: inactive; Sfp PPTase inh: inactive

Results for CSc1ccc(CN2CCCC(N3CCN(c4ccccc4)CC3)C2)cc1 (stereo not given) ?
Giardia killer: inactive; ELG1 DNA repair: inactive; FBPA coupling cs: inactive; Sfp PPTase inh: inactive

How did CCn1c(SC)nc2c(c1=O)SC(C)C2 (stereo not given) do in these assays?
Giardia killer: inactive; ELG1 DNA repair: inconclusive; FBPA coupling cs: inactive; Sfp PPTase inh: inactive

How did CCOc1ccc(C(C)=O)cc1COc1ccc(-c2nnco2)cc1 do in these assays?
Giardia killer: inactive; ELG1 DNA repair: 7.3µM; Sfp PPTase inh: inactive

What do the screens show for `COc1ccc(NC(=O)COc2ccccc2F)cc1S(=O)(=O)N1CCCCC1`?
Giardia killer: inactive; ELG1 DNA repair: inactive; Sfp PPTase inh: inactive

What do the screens show for `CSc1nc(N)nc2c1ncn2CC(=O)NCc1ccccc1`?
Giardia killer: inactive; ELG1 DNA repair: inactive

Results for Cc1ccc(/C=C/C(=O)NCc2cccs2)o1 ?
Giardia killer: inactive; ELG1 DNA repair: inconclusive; FBPA coupling cs: inactive; Sfp PPTase inh: 10µM

How did O=C1N[C@H](Cc2ccccc2)COC(=O)[C@H](Cc2ccc(F)cc2)CC/C=C/C[C@@H]1CC(=O)N(CCO)Cc1ccccc1 do in these assays?
Giardia killer: inactive; ELG1 DNA repair: 21µM

Results for CCN1CCN(CCCNC(=O)c2ccc(/C=C3/Oc4ccccc4N(Cc4cccc(C)c4)C3=O)cc2)CC1 ?
Giardia killer: inactive; ELG1 DNA repair: inactive; Sfp PPTase inh: 40µM

How did C[C@@H](O)C#C[Si](C)(C)c1ccccc1 do in these assays?
FBPA coupling cs: inactive; Sfp PPTase inh: inactive

Results for CC(C)Cc1ccc(C(=O)Nc2ccc(Cc3ccncc3)cc2)o1 ?
Giardia killer: inactive; ELG1 DNA repair: 21µM; FBPA coupling cs: inactive; Sfp PPTase inh: inactive

Results for COC(=O)c1[nH]c2ccccc2c1NC(=O)CN1CCN(Cc2ccc3c(c2)OCO3)CC1 ?
Giardia killer: inactive; ELG1 DNA repair: 4.6µM; FBPA coupling cs: inactive; Sfp PPTase inh: inactive

How did COC(=O)C1CCCCN1C(=O)c1cc(COc2cccc3cccnc23)on1 (stereo not given) do in these assays?
Giardia killer: inactive; ELG1 DNA repair: inactive; Sfp PPTase inh: inactive

How did O=C(CCc1ccc(S(=O)(=O)N2CCOCC2)cc1)N/N=C/c1ccc(O)c(O)c1O do in these assays?
Giardia killer: inactive; ELG1 DNA repair: inactive; FBPA coupling cs: -31; Sfp PPTase inh: 22µM

What do the screens show for `O=C(/C=C/c1ccco1)NCC1OCCc2ccccc21` (stereo not given)?
Giardia killer: inactive; ELG1 DNA repair: inactive; FBPA coupling cs: inactive; Sfp PPTase inh: 22.4µM

What do the screens show for `Cc1[nH][nH]c(=O)c1C(c1ccc(-c2ccccc2C(=O)O)o1)c1c(C)[nH][nH]c1=O`?
Giardia killer: inactive; ELG1 DNA repair: inconclusive; FBPA coupling cs: -47; Sfp PPTase inh: inconclusive

What do the screens show for `O=C(COC(=O)c1ccc([N+](=O)[O-])o1)NC1CCCCC1`?
Giardia killer: inactive; ELG1 DNA repair: inactive

How did C=CCn1cc(C(=O)NCc2ccco2)c(=O)c2cc(S(=O)(=O)N3CCCCCC3)ccc21 do in these assays?
Giardia killer: inactive; ELG1 DNA repair: 6.5µM; FBPA coupling cs: inactive; Sfp PPTase inh: inactive
